Source: PubChem BioAssay
Autofluor counter – counter-screen for toxin protease inhibitors: compound fluorescence | 3.1% of 360,000 active | AID 624483 | compound autofluorescence counterscreen, microsphere flow cytometry; active compounds read high | fluorescence intensity (test concentration not listed); in the data active means fluorescence intensity above about 16000; inconclusive means no clear call, values can overlap the other calls
SSB-PriA inh – inhibitors of Klebsiella pneumoniae PriA binding to SSB C-terminal tail, primary screen, biochemical, AlphaScreen | AlphaScreen SSBct-PriA binding, biotinylated peptide | 0.6% of 430,000 active | inhibition, % at 33 µM | AID 1272365, 2023 | PriA–SSB C-terminal tail interaction (Klebsiella pneumoniae); in the data active means inhibition mostly above about 37%, no sharp cut-off; inactive means mostly below about 20%;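 further: plate controls were negative control peptide for no effect and reference peptide for full effect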
BoNT A protease – BoNT/A light chain protease inhibitors, primary screen, biochemical, flow cytometry, MLPCN library | 0.17% of 360,000 active | Botulinum neurotoxin type A light chain protease (Clostridium botulinum A str. ATCC 3502) | AID 588499, 2011 | multiplex microsphere protease substrate cleavage | inhibition, % at 10 µM; further: plate controls were buffer without enzyme for full effect and enzyme alone for no effect
BoNT F protease – BoNT/F light chain protease inhibitors, primary screen, biochemical, flow cytometry, MLPCN library | Multiplex microsphere protease cleavage assay | inhibition, % at 10 µM | 0.22% of 360,000 active | AID 588497, 2011; in the data active means inhibition above about 35%, passing the limit was not always enough; inconclusive means no clear call, values can overlap the other calls; further: plate controls were buffer without enzyme for full effect and enzyme alone for no effect
Anthrax LF prot – Bacillus anthracis LF protease inhibitors, primary screen, biochemical, multiplex microsphere, MLPCN library; multiplex microsphere protease cleavage assay; inhibition, % at 10 µM; AID 588501, 2011; 0.12% of 360,000 active; further: plate controls were buffer without enzyme for full effect and enzyme alone for no effect
Target sequence (P15917 whole entry, looked up): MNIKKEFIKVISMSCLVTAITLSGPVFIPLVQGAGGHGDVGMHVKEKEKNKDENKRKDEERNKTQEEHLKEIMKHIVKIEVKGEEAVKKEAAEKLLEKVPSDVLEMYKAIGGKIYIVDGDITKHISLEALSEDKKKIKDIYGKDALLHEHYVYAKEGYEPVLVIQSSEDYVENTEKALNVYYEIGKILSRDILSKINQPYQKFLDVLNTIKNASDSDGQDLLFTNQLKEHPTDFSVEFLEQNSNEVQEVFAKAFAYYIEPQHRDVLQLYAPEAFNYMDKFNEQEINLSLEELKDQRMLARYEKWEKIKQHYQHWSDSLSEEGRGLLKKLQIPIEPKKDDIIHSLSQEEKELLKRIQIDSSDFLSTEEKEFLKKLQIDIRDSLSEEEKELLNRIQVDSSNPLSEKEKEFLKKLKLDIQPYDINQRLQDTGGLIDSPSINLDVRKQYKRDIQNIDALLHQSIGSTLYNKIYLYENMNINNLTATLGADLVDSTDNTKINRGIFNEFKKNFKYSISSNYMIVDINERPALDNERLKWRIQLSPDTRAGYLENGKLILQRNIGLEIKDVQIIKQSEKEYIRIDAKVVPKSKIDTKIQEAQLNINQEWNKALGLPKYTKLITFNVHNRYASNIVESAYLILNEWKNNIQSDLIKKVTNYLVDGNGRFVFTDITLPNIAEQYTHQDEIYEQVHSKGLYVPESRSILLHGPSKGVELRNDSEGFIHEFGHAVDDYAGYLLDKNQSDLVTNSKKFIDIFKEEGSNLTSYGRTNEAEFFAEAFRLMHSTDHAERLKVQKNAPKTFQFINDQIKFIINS
Starred values were filed as active, the others as inactive; u = inconclusive; x = not tested or not shown; ! = repeats disagree. Rows were chosen to be rich in hits. Some 3.1% of all compounds tested hit in one or more screens of this group. Unless noted, no stated cut-off is given here; in the data, active means inhibition above about 30%; inconclusive means no clear call, values can overlap the other calls; inactive means below that.

SMILES	Autofluor counter	SSB-PriA inh	BoNT A protease	BoNT F protease	Anthrax LF prot
COCCn1c2c(c(=S)[nH]c1=O)CCC2	x	-5.0	x	x	x
Cc1cc(C)n(-c2ccc(CCC(=O)NCc3nc(C)no3)cc2)n1	x	-10.0	x	x	x
CCCCn1c(SCC(=O)NCc2ccco2)nc2ccc(N3CCOCC3)cc2c1=O	22158*	2.4	-7.2	-8.8	-2.4
COc1ccc(NC(=O)CSc2nnc(-c3ccccc3C)n2C)cc1	19446*	-10.3	u	1.4	-0.7
CCOc1cc(CN2CCN(c3cccc(C(F)(F)F)c3)CC2)ccc1O	20233*	11.5	1.1	-0.8	-2.7
O=C(NCCS(=O)(=O)N1CCN(c2ncccn2)CC1)c1cc(=O)c2ccccc2o1	x	-3.0	x	x	x
O=C(c1ccco1)N1CCN(CC2CC3C=CC2C3)CC1 (stereo not given)	20016*	-8.2	0.8	1.9	-0.5
CCN(CC)c1ccc(Nc2nc(Cl)ncc2Br)cc1	3629	41.4*	-0.1	-1.4	25.6
COc1ccccc1CNC(=O)c1cc(=O)c(OC)cn1C	x	-7.0	x	x	x
O=Cc1ccc(Sc2ncccn2)o1	3962	-0.3	-0.3	2.7	-2.4
COC(=O)c1cccc(S(=O)(=O)N(Cc2ccco2)Cc2cc3cc(OC)c(OC)cc3[nH]c2=O)c1	10265	-26.0	0.2	-1.2	-2.2
O=C(Cn1nc(-c2ccccc2)c2sc(N3CCCC3)nc2c1=O)NCc1ccc2c(c1)OCO2	x	-4.0	x	x	x
Cn1nc(-c2ccc(F)cc2)cc1C(=O)NCc1cc(-c2ccncc2)n(C)n1	x	-2.0	x	x	x
CCOc1ccc(NC(=O)CSc2nnc(-c3ccccn3)n2C)cc1	11180	-9.6	-0.8	0.8	-8.7
Cc1ccccc1S(=O)(=O)Cc1ccc(C(=O)NCCCN2CCN(C)CC2)o1	22715*	-7.7	-2.3	-3.9	-5.4
CCn1c(=N)n(CC(O)c2ccco2)c2ccccc21 (stereo not given)	28325*	-5.6	-10.7	-18.7	-1.9
CC[C@@H](C(=O)N1CC(c2nc(Cc3ccccc3OC)no2)C1)c1ccccc1	x	-10.0	x	x	x
CC1CCN(S(=O)(=O)c2ccc(-c3nnc(SCc4cccnc4)o3)cc2)CC1	23932*	-20.6	-1.3	-2.9	-2.0
O=C(COc1ccccc1F)N1CCc2oncc2C1	x	2.0	x	x	x
CCc1ccc2oc(C(=O)NCc3ccncc3)c(C)c2c1	16440*	-10.8	10.1	6.9	-11.1
CCCCNC(=S)Nc1ccc(Oc2ccccc2)cc1	4056	-7.6	-0.9	-1.1	-2.7
C/C(=N\NC(=O)c1ccc(Cl)c(Cl)c1)c1ccccn1	3592	x	11.1	37.4*	-3.5
Cc1[nH]c2ccccc2c1C=NNc1nc2ccccc2[nH]1	x	41.2*	x	x	x
Cc1nnc(NC(=O)CSc2nnc(-c3cccnc3)o2)s1	x	-7.0	x	x	x
Cc1cc(S(=O)(=O)Nc2cccc(C(=O)O)c2)c(C)c(S(=O)(=O)c2ccc(Cl)cc2)c1	3561	8.8	5.0	0.1	1.7
SMILES	Autofluor counter	SSB-PriA inh	BoNT A protease	BoNT F protease	Anthrax LF prot
CCn1[nH]c(=O)c(=Nc2c(C)n(C)n(-c3ccccc3)c2=O)cc1-c1ccc(Cl)cc1	22167*	-2.1	2.5	2.3	-0.5
CC(=O)Nc1ccc(NS(=O)(=O)C(F)(F)F)cc1	19728*	-10.0	u	-0.2	1.2
O=C(C[n+]1cn(C(F)F)c2ccccc21)c1ccc(Br)cc1	4482	10.0	-1.3	0.2	-6.5
Cc1ccccc1NC(=S)Nc1ccccn1	9236	-8.8	-2.5	36.8*	-12.7
CC(C)CN(C1CCS(=O)(=O)C1)S(=O)(=O)c1ccc(Cl)c([N+](=O)[O-])c1 (stereo not given)	x	41.0*	x	x	x
CCCCn1c(NC(=O)c2ccccc2)c(C#N)c2nc3ccccc3nc21	5517	56.2*	7.6	-0.2	-4.2
CCS(=O)(=O)N1Cc2ccccc2CC1C(=O)N1CCN(c2cccc(C)c2C)CC1 (stereo not given)	23317*	2.9	1.5	-1.7	-5.1
CCc1ccc(-n2cc(-c3nc(-c4ccc(F)c(Br)c4)no3)c3ccccc3c2=O)cc1	x	-13.0	x	x	x
Cn1c(=O)cc(OCC(=O)N2CCN(c3cccc(C(F)(F)F)c3)CC2)c2ccccc21	20645*	-8.3	1.5	1.2	-5.0
O=C(NCCn1ccn2nccc12)c1ccccc1C(F)(F)F	x	-10.0	x	x	x
